Laboratory results from article PMC4336329 (PLoS ONE, 2015).
The campaign covered roughly 310,000 compounds. About 14,000 (4.5%) showed an effect of 50% or more. Effects have a minus sign here. The full list was thinned out, with strong results kept by preference.

target: human ether-à-go-go-related gene (hERG) potassium channel (human, UniProt Q12809); experiment: primary screen, population patch clamp on CHO cells stably expressing hERG; higher = less effect of the substance
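Note: peak tail current of the secondary pulse compared with the same well before compound.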

Chain of human ether-à-go-go-related gene (hERG) potassium channel (Q12809 whole entry, looked up): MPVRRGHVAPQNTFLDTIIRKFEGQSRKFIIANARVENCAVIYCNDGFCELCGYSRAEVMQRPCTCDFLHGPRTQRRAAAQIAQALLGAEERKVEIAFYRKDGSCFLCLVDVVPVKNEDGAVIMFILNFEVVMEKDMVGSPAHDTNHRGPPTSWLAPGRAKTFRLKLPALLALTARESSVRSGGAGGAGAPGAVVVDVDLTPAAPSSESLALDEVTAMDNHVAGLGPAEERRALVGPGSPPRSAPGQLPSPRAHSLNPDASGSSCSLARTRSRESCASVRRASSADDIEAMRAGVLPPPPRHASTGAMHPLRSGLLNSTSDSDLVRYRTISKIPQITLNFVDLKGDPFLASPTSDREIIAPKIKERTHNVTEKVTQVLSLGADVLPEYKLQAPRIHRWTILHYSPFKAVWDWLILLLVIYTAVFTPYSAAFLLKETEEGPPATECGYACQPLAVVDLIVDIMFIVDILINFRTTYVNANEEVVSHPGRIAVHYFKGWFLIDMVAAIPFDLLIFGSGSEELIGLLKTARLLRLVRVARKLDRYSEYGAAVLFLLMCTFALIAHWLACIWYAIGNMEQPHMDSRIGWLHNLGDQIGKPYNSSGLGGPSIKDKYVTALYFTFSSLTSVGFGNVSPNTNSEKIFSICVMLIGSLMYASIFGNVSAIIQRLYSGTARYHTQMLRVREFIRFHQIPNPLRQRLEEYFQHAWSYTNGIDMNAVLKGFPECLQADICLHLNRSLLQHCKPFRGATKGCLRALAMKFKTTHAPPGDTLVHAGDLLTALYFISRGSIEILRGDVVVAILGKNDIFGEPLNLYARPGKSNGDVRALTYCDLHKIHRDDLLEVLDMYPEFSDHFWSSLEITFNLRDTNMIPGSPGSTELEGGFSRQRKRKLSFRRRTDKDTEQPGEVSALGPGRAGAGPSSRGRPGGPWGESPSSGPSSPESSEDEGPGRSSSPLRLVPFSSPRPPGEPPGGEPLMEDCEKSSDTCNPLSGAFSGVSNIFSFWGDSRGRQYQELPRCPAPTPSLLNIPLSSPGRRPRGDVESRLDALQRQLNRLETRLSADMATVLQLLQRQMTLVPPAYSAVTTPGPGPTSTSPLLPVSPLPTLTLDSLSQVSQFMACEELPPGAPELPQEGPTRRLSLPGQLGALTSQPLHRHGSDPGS

| Compound | hERG current change (%, negative = inhibition) at 10uM [%] |
| --- | --- |
| CCOc1ccc(S(=O)(=O)N2CCN(CC)CC2)cc1NC(=O)c1ccccc1F | -16.6 |
| CCn1c(=O)cc(SCC(=O)NCCCN2CCN(c3ccccc3F)CC2)c2ccccc21 | -62.2 |
| CCOc1ccc(NC(=O)C2CCCN(c3nc(C)cc(C)n3)C2)cc1 (stereo not drawn) | 12.4 |
| CC1CCCCC1NC(=O)c1cc2c(=O)n3ccccc3nc2n1C (stereo not drawn) | 4.32 |
| CCNC(=O)NC(=O)CN(C)c1ccccc1 | 10.5 |
| O=C(N/C(=C/C=C/c1ccccc1)C(=O)N1CCCCC1)c1ccc([N+](=O)[O-])cc1 | -72.8 |
| CC(C)CCN(Cc1ccco1)S(=O)(=O)c1csc(C(N)=O)c1 | -14.9 |
| O=C(NC1CCCN(CCc2ccccc2)C1)c1c[nH]c2ccccc12 (stereo not drawn) | -68.2 |
| CC1(C)Cc2c(C#N)c(NCCN3CCOCC3)nc(-c3ccccc3)c2CO1 | -17.1 |
| CCOc1ccc(N(CC(=O)NC2CCCCC2)C(=O)CCC(=O)Nc2ccccn2)cc1 | -23.3 |
| N#CC1(NC(=O)CSc2nnc(C3CC3)n2C2CC2)CCCCC1 | -8.52 |
| S=C(Nc1ccccc1)Nc1nccs1 | 24.4 |
| COc1ccc(N2C(=O)CC(N3CCCCC3)C2=O)cc1 (stereo not drawn) | 18.6 |
| CC(=O)Nc1cc(C(=O)N2CCc3ccccc3C2)ccc1Sc1ccc(C)cc1 | -53.6 |
| CCOC(=O)c1ccc(NC(=S)N2CCN(CCN=CC3=C(O)CC(c4ccccc4)CC3=O)CC2)cc1 (stereo not drawn) | -19.9 |
| COc1cccc(NC(=O)CSc2nc3ccccc3c(=O)n2CCCC(=O)NCCCN2CCOCC2)c1 | -59.8 |
| COc1cc(C(=O)N2CCN(C(=O)C3CC3)CC2)cc(OC)c1OC | 3.78 |
| O=C(Nc1cccc(S(=O)(=O)N2CCOCC2)c1)c1ccc(N2CCCC2=O)cc1 | 8.25 |
| COc1cccc(-c2nc(CS(=O)(=O)CC(=O)N3CCN(C)CC3)c(C)o2)c1 | 8.02 |
| O=C(c1cccnc1)N1N=C(C2CCCCC2)CC1(O)C(F)(F)F (stereo not drawn) | -0.742 |
| O=C(COc1coc(CN2CCN(c3ccccc3F)CC2)cc1=O)NC1CCCCC1 | -21.6 |
| COc1ccc(N2CCN(C3CCCN(Cc4ccc(F)c(F)c4)C3)CC2)cc1 (stereo not drawn) | -64.6 |
| CCCN1CCC(=O)N([C@H](COc2ccccc2)CC(C)C)CC1 | -81.9 |
| COC(=O)c1ccc2c(=O)n(-c3ccccc3)c(SCN3C(=O)c4ccccc4C3=O)nc2c1 | 11 |
| COc1ccc(CCN(C)C2CCCN(C(=O)CCSC)C2)cc1OC (stereo not drawn) | -57.2 |
| COCCNCCCCOc1ccccc1-c1ccccc1.O=C(O)C(=O)O | -27.5 |
| COc1cc(C(=O)NCC(c2cccs2)N2CCOCC2)cc(OC)c1OC (stereo not drawn) | 11.5 |

| Compound | hERG current change (%, negative = inhibition) at 10uM [%] |
| --- | --- |
| CC1(c2nnc(Cc3ccccc3)o2)CC(c2ccc(C#N)cc2)=NO1 (stereo not drawn) | -62.3 |
| O=C(Nc1ccc(S(=O)(=O)Nc2ncccn2)cc1)c1ccccc1NS(=O)(=O)c1ccc(F)cc1 | 9.91 |
| CC1CCc2cc(F)cc3c(O)c(C(=O)NCCN(C)C)c(=O)n1c23.Cl (stereo not drawn) | -1 |
| CCN(CC)C(=O)/C(=C/c1cccc([N+](=O)[O-])c1)NC(=O)c1ccco1 | -25.8 |
| O=C(Nc1ccc(Oc2cccnc2)cc1)C1CCCCN1Cc1ccc(CO)o1 (stereo not drawn) | 1.59 |
| Cc1nn(-c2ccccc2)c(C)c1C(=O)OCC(=O)N1CCN(S(=O)(=O)c2ccccc2)CC1 | -11 |
| Cc1nnc(SCc2ccc(Cl)cc2)nc1/C=C/N(C)C | -72.6 |
| COc1ccc(/C=C/c2cc[n+](C(=O)Cc3ccccc3)cc2)cc1.[Cl-] | -51.2 |
| O=C(/C(=C(/[O-])c1ccccc1)[n+]1ccccc1)c1ccc([N+](=O)[O-])cc1 | 6.47 |
| COc1cccc(CN2CC(C(=O)NCCSc3nnnn3C)CCC2=O)c1 (stereo not drawn) | 18 |
| CCOc1ccc(NC(=O)c2ccc(-c3csc(C)n3)cc2)cc1 | 16.5 |
| COCCCn1c(C(=O)NCCN2CCOCC2)cc2c(=O)n3cccc(C)c3nc21 | -9.21 |
| COc1ccccc1NC(=O)c1sc(Cl)nc1C | 2.93 |
| Fc1ccc(-c2c[nH]c(=S)n2Cc2ccccc2)cc1 | -38 |
| COc1ccc(-c2nn(CCC#N)cc2C(=O)Nc2cccc(C(=O)O)c2)cc1OC | 20.9 |
| C/C(=N\NC(=O)C1CC1c1ccccc1)c1ccc(C)s1 (stereo not drawn) | -6.02 |
| CC(C)CCNc1cc(=O)n(C)c(=O)n1C | 4.5 |
| CCn1cc(C(=O)Nc2ccc(F)c(F)c2)cn1 | 7.43 |
| CN1CCN(Cc2nc(-c3cccs3)no2)CC1c1ccccc1 (stereo not drawn) | -8.45 |
| CCN1C(=C(C#N)C#N)C=Cc2cc(C)ccc21 | 15.7 |
| Cc1cc(C)c2c(=O)[nH]c(SCC(=O)Nc3ccc(N(C)C)cc3)nc2n1 | -2.77 |
| CCOC(=O)c1ccc(NC(=S)N(CCCN(CC)CC)Cc2ccco2)cc1 | -76.7 |
| Cc1ccc(OC2CCN(C(=O)C3CCC(=O)N(C4CC4)C3)CC2)cc1 (stereo not drawn) | -15.8 |
| CC[C@H](C)C(N)c1cn([C@@H](CC(N)=O)C(=O)N2CCNCC2)nn1 (stereo partly drawn) | -10.5 |
| COc1ccc(C(=O)Nc2ccc(NC(C)=O)cc2)cc1S(=O)(=O)N1CCCCC1C (stereo not drawn) | 1.47 |
| COCCNC(=O)c1ccc(CS(=O)(=O)c2cccc(C(F)(F)F)c2)o1 | 4.09 |
| COc1cccc(CNC(=O)C2CCN(S(=O)(=O)c3ccccc3)CC2)c1 | -36 |
